Assay results as given in PubChem BioAssay (NCI).
About 79,000 compounds went through this panel and 15% of them were active in at least one assay; those are over-represented in the sample as a whole. Active and inactive are the calls of the source. No stated cut-off is given here; in the data, active means growth inhibition above about 70%; inactive means the rest.

Assays:
[1] = NCI Yeast Anticancer Drug Screen. Data for the mec2-1 strain (AID 157); settings: S. cerevisiae mec2-1 strain, stronger effect = higher value
Summary of the method: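 Strain: mec2-1 (DNA repair/cell cycle alteration). Compound exposure, then growth measured; inhibition expressed relative to vehicle.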

[2] = NCI Yeast Anticancer Drug Screen. Data for the rad14 strain (AID 159);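 further: 0% = growth of vehicle-treated control cultures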; settings: S. cerevisiae rad14 strain growth inhibition, stronger effect = higher value
Summary of the method: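 Yeast cells carrying a defined DNA-repair defect were exposed to compounds, and growth inhibition was calculated relative to vehicle-treated control cultures.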

[3] = NCI Yeast Anticancer Drug Screen. Data for the sgs1 mgt1 strain (AID 161);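 further: 0% = growth of cultures given vehicle only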; settings: S. cerevisiae sgs1 mgt1 strain, stronger effect = higher value
Summary of the method: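 Test agents were incubated with a DNA-repair-mutant yeast strain. Growth was then read and compared against vehicle-treated controls.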

[4] = NCI Yeast Anticancer Drug Screen. Data for the CLN2oe strain (AID 163);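 further: 0% = growth of vehicle-only control cultures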; settings: S. cerevisiae CLN2oe strain, stronger effect = higher value
Summary of the method: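 Growth of a genetically modified yeast strain is measured after compound exposure and compared with cultures given vehicle alone.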

[5] = NCI Yeast Anticancer Drug Screen. Data for the cln2 rad14 strain (AID 165);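 further: 0% = growth equal to vehicle treated cultures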; settings: S. cerevisiae cln2 rad14 strain, stronger effect = higher value
Summary of the method: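 Compounds are applied to the cln2 rad14 yeast strain, and growth is then compared with that of vehicle-treated cultures to give inhibition.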

[6] = NCI Yeast Anticancer Drug Screen. Data for the bub3 strain (AID 167); settings: S. cerevisiae bub3 mutant strain, stronger effect = higher value
Summary of the method: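 Compounds were applied to a genetically altered yeast strain carrying a cell-cycle control defect. Growth inhibition was scored against vehicle-treated controls.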

[7] = NCI Yeast Anticancer Drug Screen. Data for the wt2 strain (AID 169);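 further: 0% = growth of vehicle-treated yeast cultures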; settings: S. cerevisiae wt2 strain growth inhibition, stronger effect = higher value
Summary of the method: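 This strain belongs to a panel of yeast strains with defined genetic alterations in DNA damage repair or cell cycle control. Compounds are applied, and growth inhibition is measured against vehicle-treated cultures.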

[8] = NCI Yeast Anticancer Drug Screen. Data for the mlh1 strain (AID 171);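 further: 0% = growth of vehicle-treated control cultures of the same strain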; settings: S. cerevisiae mlh1 strain growth inhibition, stronger effect = higher value
Summary of the method: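 Growth of the mutant yeast strain after compound exposure, expressed as inhibition relative to vehicle-only controls.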

[9] = NCI Yeast Anticancer Drug Screen. Data for the sgs1 strain (AID 173);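 further: 0% = growth of vehicle-only control cultures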; settings: S. cerevisiae sgs1 mutant, stronger effect = higher value
Summary of the method: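 Growth of a yeast strain bearing a defined genetic alteration is measured after compound treatment. Inhibition is expressed relative to vehicle-only controls.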

[10] = NCI Yeast Anticancer Drug Screen. Data for the mlh1 rad18 strain (AID 175); settings: S. cerevisiae mlh1 rad18 strain growth inhibition, stronger effect = higher value
Summary of the method: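 Read-out is yeast growth inhibition, calculated against vehicle-only controls. The compound was applied to a strain engineered with DNA damage repair alterations.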

[11] = NCI Yeast Anticancer Drug Screen. Data for the rad18 strain (AID 177); settings: S. cerevisiae rad18 mutant growth inhibition, stronger effect = higher value
Summary of the method: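 Growth of the mutant yeast strain after compound exposure, normalised to vehicle-only cultures.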

[12] = NCI Yeast Anticancer Drug Screen. Data for the rad52 strain (AID 147);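 further: 0% = growth of vehicle-treated control cultures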; settings: S. cerevisiae rad52 mutant growth inhibition, stronger effect = higher value
Summary of the method: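 Compounds are applied to a genetically defined yeast strain lacking normal DNA damage repair, and inhibition of growth is expressed relative to cultures given vehicle only.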

[13] = NCI Yeast Anticancer Drug Screen. Data for the wt1 strain (AID 149);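 further: 0% = growth of vehicle-treated wt1 cultures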; settings: S. cerevisiae wt1 strain (SPY 50644) growth inhibition, stronger effect = higher value
Summary of the method: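 Yeast wt1 strain exposed to compounds; growth inhibition measured relative to vehicle-treated controls.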

[14] = NCI Yeast Anticancer Drug Screen. Data for the rad50EPP+ strain (AID 151);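 further: 0% = growth of vehicle-treated control cultures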; settings: S. cerevisiae rad50 mutant strain, stronger effect = higher value
Summary of the method: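 Compounds were applied to the rad50EPP+ yeast strain, which bears a defined DNA repair alteration, and growth inhibition was determined relative to vehicle-treated cultures.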

[15] = NCI Yeast Anticancer Drug Screen. Data for the mgt1 strain (AID 153); settings: S. cerevisiae mgt1 mutant growth inhibition, stronger effect = higher value
Summary of the method: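 Strain: mgt1 yeast, one of a set carrying defined DNA damage repair or cell cycle control alterations. Compound-treated growth compared with vehicle.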

[16] = NCI Yeast Anticancer Drug Screen. Data for the rad50 strain (AID 155);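 further: 0% = growth of vehicle-only cultures of the same strain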; settings: S. cerevisiae rad50 strain growth inhibition, stronger effect = higher value
Summary of the method: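 Yeast carrying a defined DNA repair defect were exposed to test compounds, and growth was compared with vehicle-treated controls to give percent inhibition.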

[17] = at 5.0 µM (retest, dose inferred, filed as 0.5)
[18] = at 50.0 µM (retest, dose inferred, filed as 5.0)

Measured: growth inhibition

Fc1ccc(NC(=S)SCc2ccc(Cl)c(Cl)c2)cc1F
active: [1]; [18] 98% | [1]; at 50.0 µM 93.2% | [1]; at 100.0 µM 99% | [2]; at 33.0 µM 99% | [2]; at 100.0 µM 98% | [3]; [18] 98% | [3]; at 50.0 µM 90% | [4]; at 33.0 µM 80% | [4]; at 100.0 µM 97% | [5]; [18] 97% | [5]; at 50.0 µM 90.5% | [6]; at 33.0 µM 98% | [6]; [18] 97% | [6]; at 50.0 µM 90.8% | [6]; at 100.0 µM 98% | [7]; at 33.0 µM 99% | [7]; at 100.0 µM 99% | [8]; at 33.0 µM 99% | [8]; at 100.0 µM 98% | [9]; at 33.0 µM 99% | [9]; at 100.0 µM 97% | [10]; [18] 97% | [10]; at 50.0 µM 90.6% | [11]; at 33.0 µM 98% | [11]; at 100.0 µM 98%
inactive: [1]; [17] 18% | [1]; at 11.0 µM -4% | [1]; at 33.0 µM 60% | [2]; at 1.2 µM 3% | [2]; at 3.7 µM 5% | [2]; at 11.0 µM 24% | [3]; [17] 25% | [4]; at 1.2 µM -7% | [4]; at 3.7 µM -10% | [4]; at 11.0 µM -11% | [5]; [17] -2% | [6]; at 1.2 µM -2% | [6]; at 3.7 µM -4% | [6]; [17] 1% | [6]; at 11.0 µM 21% | [7]; at 1.2 µM 10% | [7]; at 3.7 µM 13% | [7]; at 11.0 µM 64% | [8]; at 1.2 µM -13% | [8]; at 3.7 µM -7% | [8]; at 11.0 µM 27% | [9]; at 1.2 µM -5% | [9]; at 3.7 µM -1% | [9]; at 11.0 µM 44% | [10]; [17] 33% | [11]; at 1.2 µM -9% | [11]; at 3.7 µM -6% | [11]; at 11.0 µM 30%

Cn1c2ccccc2c(=O)c2cc(NC(=O)CCCCC(=O)Nc3ccc4c(c3)c(=O)c3ccccc3n4C)ccc21
active: [12]; at 33.0 µM 76% | [12]; at 100.0 µM 87% | [14]; at 100.0 µM 80% | [16]; at 33.0 µM 76% | [16]; [18] 82% | [16]; at 50.0 µM 80.5% | [16]; at 100.0 µM 78% | [11]; at 100.0 µM 79%
inactive: [12]; at 1.2 µM 0% | [12]; at 3.7 µM 6% | [12]; at 11.0 µM 35% | [13]; at 1.2 µM 4% | [13]; at 3.7 µM -4% | [13]; at 11.0 µM -1% | [13]; at 33.0 µM 4% | [13]; at 100.0 µM 20% | [14]; at 1.2 µM -1% | [14]; at 3.7 µM 4% | [14]; at 11.0 µM 14% | [14]; at 33.0 µM 55% | [15]; at 1.2 µM 1% | [15]; at 3.7 µM 6% | [15]; at 11.0 µM -9% | [15]; at 33.0 µM -3% | [15]; at 100.0 µM 46% | [16]; at 1.2 µM 0% | [16]; at 3.7 µM 11% | [16]; [17] 9% | [16]; at 11.0 µM 41% | [1]; at 1.2 µM -5% | [1]; at 3.7 µM -2% | [1]; [17] -7% | [1]; at 11.0 µM 2% | [1]; at 33.0 µM 13% | [1]; [18] 6% | [1]; at 50.0 µM 12.4% | [1]; at 100.0 µM 47% | [2]; at 1.2 µM -1% | [2]; at 3.7 µM 3% | [2]; at 11.0 µM 3% | [2]; at 33.0 µM 17% | [2]; at 100.0 µM 58% | [3]; [17] -4% | [3]; [18] 16% | [3]; at 50.0 µM -1.45% | [4]; at 1.2 µM -6% | [4]; at 3.7 µM -4% | [4]; at 11.0 µM -8% | [4]; at 33.0 µM 3% | [4]; at 100.0 µM 27% | [5]; [17] -1% | [5]; [18] 5% | [5]; at 50.0 µM -12.1% | [6]; at 1.2 µM -4% | [6]; at 3.7 µM -5% | [6]; [17] 1% | [6]; at 11.0 µM -5% | [6]; at 33.0 µM -3% | [6]; [18] 10% | [6]; at 50.0 µM -22.2% | [6]; at 100.0 µM 19% | [7]; at 1.2 µM -3% | [7]; at 3.7 µM -2% | [7]; at 11.0 µM -1% | [7]; at 33.0 µM 10% | [7]; at 100.0 µM 40% | [8]; at 1.2 µM 0% | [8]; at 3.7 µM 2% | [8]; at 11.0 µM 3% | [8]; at 33.0 µM 24% | [8]; at 100.0 µM 66% | [9]; at 1.2 µM -5% | [9]; at 3.7 µM -6% | [9]; at 11.0 µM -6% | [9]; at 33.0 µM 4% | [9]; at 100.0 µM 49% | [10]; [17] 9% | [10]; [18] 9% | [10]; at 50.0 µM 62.8% | [11]; at 1.2 µM 1% | [11]; at 3.7 µM 0% | [11]; at 11.0 µM 3% | [11]; at 33.0 µM 49%
